Measurements taken from PubChem BioAssay AID1159580 (chemical genetic matrix, 2015).
The whole screen tested about 5,500 compounds, of which about 2,000 (36%) were called active. About 18% were inconclusive and are not listed. Cut-off read from the data, not from the text of the source: active = normalized growth mostly below about 0.91 (no sharp cut-off); inconclusive = no clear call, values can overlap the other calls; inactive = mostly above about 0.92. Some of the results follow.

Test: chemical genetic growth profiling, strain panel (AID 1159580);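 note: tested at 20 µM; growth read once vehicle control cultures reached saturation at 30 °C; 1 = growth at the plate median or of vehicle wells; lower values mean less growth of the strain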
Settings: growth OD

Measured: normalized growth

CCOC(=O)[C@H](CCc1ccccc1)N[C@@H](C)C(=O)N1[C@H](C(=O)O)C[C@@H]2CCC[C@@H]21
inactive: S. cerevisiae deletion strains, locus YJR075W, strain HOC1, stronger effect = lower value 0.998 | S. cerevisiae deletion strains, locus YKL009W, strain mrt4, stronger effect = lower value 1.01 | S. cerevisiae deletion strains, locus YKL068W, stronger effect = lower value 1.02 | S. cerevisiae deletion strains, locus YKL085W, strain MDH1 (second series), stronger effect = lower value 1.02 | S. cerevisiae deletion strains, locus YKL085W, strain MDH1, stronger effect = lower value 1.02 | S. cerevisiae deletion strains, locus YKL160W, strain elf1, stronger effect = lower value 0.981 | S. cerevisiae deletion strains, locus YKL190W, strain CNB1, stronger effect = lower value 1.01 | S. cerevisiae deletion strains, locus YKR001C, strain vps1, stronger effect = lower value 1.02 | S. cerevisiae deletion strains, locus YKR026C, strain gcn3, stronger effect = lower value 0.98 | S. cerevisiae deletion strains, locus YKR091W, strain srl3, stronger effect = lower value 0.985 | S. cerevisiae deletion strains, locus YLL001W, strain dnm1, stronger effect = lower value 0.989 | S. cerevisiae deletion strains, locus YLL026W, stronger effect = lower value 0.991 | S. cerevisiae deletion strains, locus YLL041C, strain sdh2, stronger effect = lower value 0.982 | S. cerevisiae deletion strains, locus YLR027C, strain aat2, stronger effect = lower value 0.992 | S. cerevisiae deletion strains, locus YLR039C, strain RIC1, stronger effect = lower value 1.06 | S. cerevisiae deletion strains, locus YLR058C, strain SHM2, stronger effect = lower value 1.01 | S. cerevisiae deletion strains, locus YLR102C, strain apc9, stronger effect = lower value 1.02 | S. cerevisiae deletion strains, locus YLR113W, strain HOG1, stronger effect = lower value 0.98 | S. cerevisiae deletion strains, locus YLR221C, strain rsa3, stronger effect = lower value 1 | S. cerevisiae deletion strains, locus YLR258W, strain gsy2, stronger effect = lower value 0.991 | S. cerevisiae deletion strains, locus YLR262C, strain YPT6 (second series), stronger effect = lower value 0.967 | S. cerevisiae deletion strains, locus YLR262C, strain YPT6, stronger effect = lower value 1.08 | S. cerevisiae deletion strains, locus YLR268W, strain sec22, stronger effect = lower value 1.02 | S. cerevisiae deletion strains, locus YLR320W, strain mms22, stronger effect = lower value 0.975 | S. cerevisiae deletion strains, locus YLR330W, strain CHS5, stronger effect = lower value 1.01 | S. cerevisiae deletion strains, locus YLR342W, strain FKS1 (second series), stronger effect = lower value 1.02 | S. cerevisiae deletion strains, locus YLR342W, strain FKS1, stronger effect = lower value 0.989 | S. cerevisiae deletion strains, locus YLR357W, strain rsc2, stronger effect = lower value 0.978 | S. cerevisiae deletion strains, locus YLR370C, strain arc18, stronger effect = lower value 0.98 | S. cerevisiae deletion strains, locus YLR371W, strain rom2, stronger effect = lower value 1.01 | S. cerevisiae deletion strains, locus YLR384C, strain iki3, stronger effect = lower value 0.984 | S. cerevisiae deletion strains, locus YLR418C, strain cdc73, stronger effect = lower value 1.06 | S. cerevisiae deletion strains, locus YML016C, strain PPZ1, stronger effect = lower value 1.02 | S. cerevisiae deletion strains, locus YML032C, strain rad52, stronger effect = lower value 1.02 | S. cerevisiae deletion strains, locus YML120C, strain ndi1, stronger effect = lower value 0.993 | S. cerevisiae deletion strains, locus YML124C, strain tub3, stronger effect = lower value 1.02 | S. cerevisiae deletion strains, locus YMR058W, strain fet3, stronger effect = lower value 0.99 | S. cerevisiae deletion strains, locus YMR078C, strain ctf18, stronger effect = lower value 1.03 | S. cerevisiae deletion strains, locus YMR125W, strain sto1, stronger effect = lower value 0.976 | S. cerevisiae deletion strains, locus YMR129W, stronger effect = lower value 0.979 | S. cerevisiae deletion strains, locus YMR205C, strain PFK2, stronger effect = lower value 0.981 | S. cerevisiae deletion strains, locus YMR223W, strain ubp8, stronger effect = lower value 1.02 | S. cerevisiae deletion strains, locus YMR231W, strain pep5, stronger effect = lower value 0.978 | S. cerevisiae deletion strains, locus YMR263W, strain SAP30, stronger effect = lower value 1.02 | S. cerevisiae deletion strains, locus YMR307W, strain GAS1, stronger effect = lower value 1.04 | S. cerevisiae deletion strains, locus YNL067W, strain RPL9B, stronger effect = lower value 1.01 | S. cerevisiae deletion strains, locus YNL071W, strain lat1, stronger effect = lower value 0.975 | S. cerevisiae deletion strains, locus YNL128W, strain TEP1, stronger effect = lower value 1 | S. cerevisiae deletion strains, locus YNL153C, strain GIM3, stronger effect = lower value 1.01 | S. cerevisiae deletion strains, locus YNL183C, strain NPR1, stronger effect = lower value 0.968 | S. cerevisiae deletion strains, locus YNL209W, strain ssb2, stronger effect = lower value 0.981 | S. cerevisiae deletion strains, locus YNL233W, strain BNI4, stronger effect = lower value 1 | S. cerevisiae deletion strains, locus YNL248C, strain rpa49, stronger effect = lower value 0.986 | S. cerevisiae deletion strains, locus YNL250W, strain rad50, stronger effect = lower value 1.03 | S. cerevisiae deletion strains, locus YNL271C, strain bni1, stronger effect = lower value 1.02 | S. cerevisiae deletion strains, locus YNL298W, strain CLA4, stronger effect = lower value 1.03 | S. cerevisiae deletion strains, locus YNL307C, strain MCK1, stronger effect = lower value 1.02 | S. cerevisiae deletion strains, locus YNL322C, strain KRE1 (second series), stronger effect = lower value 0.982 | S. cerevisiae deletion strains, locus YNL322C, strain KRE1, stronger effect = lower value 1.01 | S. cerevisiae deletion strains, locus YNR049C, strain mso1, stronger effect = lower value 0.985 | S. cerevisiae deletion strains, locus YNR052C, strain pop2, stronger effect = lower value 1.01 | S. cerevisiae deletion strains, locus YOL006C, strain TOP1, stronger effect = lower value 1.03 | S. cerevisiae deletion strains, locus YOL012C, strain htz1 1.2 | S. cerevisiae deletion strains, locus YOL147C, strain pex11, stronger effect = lower value 1.01 | S. cerevisiae deletion strains, locus YOR001W, strain rrp6, stronger effect = lower value 0.997 | S. cerevisiae deletion strains, locus YOR061W, strain CKA2, stronger effect = lower value 1.01 | S. cerevisiae deletion strains, locus YOR069W, strain VPS5, stronger effect = lower value 1 | S. cerevisiae deletion strains, locus YOR070C, strain gyp1, stronger effect = lower value 0.991 | S. cerevisiae deletion strains, locus YOR080W, strain dia2, stronger effect = lower value 0.982 | S. cerevisiae deletion strains, locus YOR083W, strain WHI5, stronger effect = lower value 0.984 | S. cerevisiae deletion strains, locus YOR106W, strain vam3, stronger effect = lower value 1.01 | S. cerevisiae deletion strains, locus YOR136W, strain idh2, stronger effect = lower value 1.02 | S. cerevisiae deletion strains, locus YOR144C, strain elg1, stronger effect = lower value 1.02 | S. cerevisiae deletion strains, locus YOR184W, strain ser1, stronger effect = lower value 1.03 | S. cerevisiae deletion strains, locus YOR231W, strain MKK1, stronger effect = lower value 0.983 | S. cerevisiae deletion strains, locus YOR265W, strain rbl2, stronger effect = lower value 0.979 | S. cerevisiae deletion strains, locus YOR270C, strain vph1, stronger effect = lower value 1.03 | S. cerevisiae deletion strains, locus YOR290C, strain snf2, stronger effect = lower value 0.988 | S. cerevisiae deletion strains, locus YOR316C, strain cot1, stronger effect = lower value 1.02 | S. cerevisiae deletion strains, locus YPL051W, strain arl3, stronger effect = lower value 0.987 | S. cerevisiae deletion strains, locus YPL055C, strain LGE1, stronger effect = lower value 1.02 | S. cerevisiae deletion strains, locus YPL078C, strain atp4, stronger effect = lower value 0.977 | S. cerevisiae deletion strains, locus YPL106C, strain sse1, stronger effect = lower value 0.988 | S. cerevisiae deletion strains, locus YPL240C, strain hsp82, stronger effect = lower value 0.984 | S. cerevisiae deletion strains, locus YPL241C, strain CIN2, stronger effect = lower value 0.999 | S. cerevisiae deletion strains, locus YPL256C, strain CLN2, stronger effect = lower value 0.973 | S. cerevisiae deletion strains, locus YPR119W, strain clb2, stronger effect = lower value 1.01 | S. cerevisiae deletion strains, locus YPR141C, strain kar3, stronger effect = lower value 1.03 | S. cerevisiae deletion strains, locus YPR163C, strain tif3, stronger effect = lower value 1.01 | S. cerevisiae deletion strains, locus YPR167C, strain met16, stronger effect = lower value 1.02 | S. cerevisiae deletion strains, strain wtn01, stronger effect = lower value 1.02 | S. cerevisiae strains, strain wild type, stronger effect = lower value 1.01
